Compound activity: PubChem, The Scripps Research Institute Molecular Screening Center
An excerpt weighted towards active compounds, which were near 3.5% of everything screened.
TEAD-YAP inh: TEAD-YAP interaction inhibition | HEK-TIYL cells, TEAD-Gal4/YAP UAS-luciferase luminescence | inhibition, % at 9.12 µM | 640,000 tested, 1.4% active; in the data active = inhibition above about 32%
FBW7 act: human FBW7 E3 ligase activation, primary screen | AlphaScreen FBW7–phospho-cyclin E peptide binding, activator screen | 650,000 tested, 0.13% active | Q969H0 | normalized activity (activation), % at 26.1 µM | AID 1259310; in the data active = normalized activity above about 1.9%;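 note: purified mutant Fbw7 with reduced substrate affinity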
GPR151 activ: activators of human GPR151 | Q8TDV0 | PathHunter beta-arrestin GPR151 cells, luminescence | activation, % at 11.2 µM | 650,000 tested, 1% active; in the data active = activation above about 4.9%
MITF primary: human MITF inhibition, primary screen; 650,000 tested, 0.91% active; AID 1259374; AlphaScreen MITF homodimerization, bead proximity signal; inhibition, % at 2.6 µM; in the data active = inhibition above about 50%
Target sequence (O75030 whole entry, looked up): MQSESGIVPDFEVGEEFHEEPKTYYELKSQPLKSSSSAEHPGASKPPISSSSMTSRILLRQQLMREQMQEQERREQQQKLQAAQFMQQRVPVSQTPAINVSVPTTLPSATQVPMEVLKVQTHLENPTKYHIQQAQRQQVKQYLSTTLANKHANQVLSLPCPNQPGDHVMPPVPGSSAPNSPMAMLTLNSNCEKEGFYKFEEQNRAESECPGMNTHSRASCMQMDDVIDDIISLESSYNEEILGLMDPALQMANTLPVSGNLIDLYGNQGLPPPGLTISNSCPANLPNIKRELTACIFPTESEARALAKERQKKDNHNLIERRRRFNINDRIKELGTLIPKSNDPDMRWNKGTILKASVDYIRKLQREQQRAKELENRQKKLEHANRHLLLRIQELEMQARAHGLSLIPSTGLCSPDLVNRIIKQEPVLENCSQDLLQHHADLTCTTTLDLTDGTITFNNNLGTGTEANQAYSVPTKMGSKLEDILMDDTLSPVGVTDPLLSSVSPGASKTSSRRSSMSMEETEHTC
Of the large screens only hits and unclear results are named; the others gave an inactive call; ! = not active in a repeat.

Cc1ccc(C(=O)/C=C\Nc2ccccc2[N+](=O)[O-])cc1	none
CCCNC(=O)c1cc(S(=O)(=O)N2CCc3ccccc32)cn1C	TEAD-YAP inh 32.2
Cc1cccc(C)c1-n1c(=S)sc2c(=O)n(CCc3ccccc3)c(SCC#N)nc21	none
Cc1ccc([N+](=O)[O-])cc1S(=O)(=O)NCC(=O)O	none
CC(=O)N(C1=C(N2CCOCC2)C(=O)c2ccccc2C1=O)c1ccc(Cl)c(Cl)c1	TEAD-YAP inh 40, MITF primary 117
CC(=O)Nc1nc2ccccc2n1Cc1ccccc1Cl	TEAD-YAP inh 33
COc1ccc(-c2nc(CCn3c(C)nc4ccccc43)no2)cc1	TEAD-YAP inh 38.3
CCOc1ccc2[nH]cc(C(=O)NCc3cccnc3)c(=O)c2c1	TEAD-YAP inh 40.8
CCOCCCNc1ncnc2c1cnn2C	FBW7 act 1.9
Cc1ccc(Nc2nc(N3CCCC3)nc(N3CCCC3)n2)cc1	none
Cc1ccc(-n2cc(C(=O)N3CCN(c4ccc(F)cc4)CC3)c3ccccc3c2=O)cc1C	none
O=c1oc2cc(O)ccc2cc1-c1nnc(Nc2ccc(F)cc2)s1	none
CN(CC(=O)Nc1ccc(C(N)=O)cc1)CC(=O)Nc1ccccc1Cl	none
CCOc1cc(/C=C2/C(=O)ON=C2c2ccccc2)ccc1OC	MITF primary 66.8
CCOC(=O)/C=C1/Nc2ccccc2C(c2ccccc2)(c2ccccc2)N1	none
CC(C)[C@@H](CO)Nc1ccc2ncc(-c3ccco3)n2n1	TEAD-YAP inh 53
Cc1cc(=O)[nH]c(N/N=C/c2c(O)ccc3ccccc23)n1	TEAD-YAP inh 89, MITF primary 62
CC(C)c1ccc2oc(-c3ccc(NC(=O)COc4ccccc4)cc3)nc2c1	TEAD-YAP inh 68.7
C=CCNC(=O)c1cc(=O)[nH]c2ccc(S(=O)(=O)N3CCCC(C)C3)cc12 (configuration not stated)	none
COc1cc(OC)cc(C(=O)N2CCN(Cc3cc(OC)c(OC)c(OC)c3)CC2)c1	none
COc1cc2nc(C)[nH]c2cc1OC	none
OC[C@@H]1CCCN1c1ccnc2c(-c3ccccc3Cl)cnn12	TEAD-YAP inh 48.4
O=C(Nc1ccc2oc(-c3cc(Br)ccc3Cl)nc2c1)c1ccc([N+](=O)[O-])o1	none
O=C(Nc1ccc(Cl)c(Cl)c1)N1CC(c2ccc([N+](=O)[O-])cc2)OC1c1ccccc1 (configuration not stated)	none
N#Cc1c(NC(=O)CCc2ccccc2)sc2c1CCCC2	TEAD-YAP inh 47
O=C(COC(=O)c1cc(O)c(O)c(O)c1)Nc1ccc(F)cc1	MITF primary 68
COc1ccc(CCn2cnc3sc4c(c3c2=N)CCCC4)cc1OC	TEAD-YAP inh 39
O=C(NC1CCCC1)c1ccc2nc(-c3ccccc3)c(-c3ccccc3)nc2c1	none
c1ccc2c(c1)CC(c1nc3ccc(-c4ccncc4)cc3[nH]1)CCO2 (configuration not stated)	TEAD-YAP inh 41
O=C1CCCN1CCCNc1nc(-c2csc3ccccc23)nc2c1ncn2Cc1ccc(C(F)(F)F)cc1	none
COc1ccc(/C=C/C(=O)Nc2scc(-c3ccc(Br)cc3)c2C(=O)O)cc1	TEAD-YAP inh 62.5
O=S(=O)(c1ccc2ccccc2c1)N1CCN(Cc2ccccc2C(F)(F)F)CC1	none
COc1ccc(/C=N/NC(=O)CNc2ccc3ccccc3c2)cc1Cl	none
CCOC(=O)CCC(=O)Nc1cc(-c2ccc(C)cc2)[nH]n1	none
CNC(=O)C1=C(C)NC(=S)NC1c1c(OC)ccc2ccccc12 (configuration not stated)	none
CCN1/C(=C/C=C/c2sc3c(C)cccc3[n+]2CC)Sc2c(C)cccc21	TEAD-YAP inh 44
O=C(O)CCC(=O)Nc1ccc(-c2nc3cc4ccccc4cc3[nH]2)cc1	none
O=C1CCC/C(=N/NC(=O)CSc2nc3ccccc3s2)C1	none
Cc1ccc(NC(=O)O/N=C\c2ccc(N(C)C)cc2)cc1	TEAD-YAP inh 34
Cc1ccc(N2C(=O)NC(=O)/C(=C/c3ccc(O)c([N+](=O)[O-])c3)C2=O)cc1Cl	none
COc1ccccc1C1=NOC(C(=O)NCc2cccs2)C1 (configuration not stated)	TEAD-YAP inh 40.9
COc1cc(C(=O)N/N=C/c2cccc(OC(=O)N3CCOCC3)c2)cc(OC)c1OC	TEAD-YAP inh 58
CCN1CCN(C(c2ccc3ncccc3c2)c2nnnn2C(C)(C)CC)CC1 (configuration not stated)	none
O=C(O)CCCCCNC(=O)COc1ccc(Cl)cc1Cl	TEAD-YAP inh 69
O=C(NCCN1Cc2ccccc2OC(c2ccsc2)C1)C1CCOC1 (configuration not stated)	none
CCOC(=O)C1C(=O)CC(C)(O)C(C(=O)OCC)C1c1ccc(CC)cc1 (configuration not stated)	none
C/C=C/COC(=O)c1[nH]c2c(c1C)C(=O)CC(c1cccs1)C2 (configuration not stated)	TEAD-YAP inh 42.5
COc1ccc(-n2sc3cc([N+](=O)[O-])ccc3c2=O)cc1	none
CC(=O)NC(=S)Nc1ccc(S(=O)(=O)N(C)Cc2ccccc2)cc1	none
O=C(Nc1onc2c1CCCC2)c1ccc2c(c1)OCO2	TEAD-YAP inh 65
Cc1c(C(=O)NC(C)(C)C)oc2ccc(Br)cc12	none
O=C1C=CC2=C3c4cc(O)c(O)cc4C[C@@]3(O)COC2=C1	MITF primary 88
Cc1nn(-c2ccccc2)c(Cl)c1C(=O)Nc1ccc(C(=O)NCc2cccnc2)cc1	TEAD-YAP inh 39
COc1cccc2sc(Nc3nc(-c4cccnc4)cs3)nc12	TEAD-YAP inh 39
O=C(CSc1nnc(-c2cccs2)o1)c1ccc(Br)s1	none
COc1ccc(OC)c(C2C(C#N)=C(N)N(N(C)C)C3=C2C(=O)CC(c2ccccc2)C3)c1 (configuration not stated)	TEAD-YAP inh 57
CCN(CC)C(=O)c1cc(-c2cccc(Cl)c2)on1	none
O=c1[nH]cccc1-c1nc2ccc(Cl)cc2s1	TEAD-YAP inh 78.2
COc1ccc(OC)c(C2CC(=O)NC3=C2C(=O)CC(c2cccs2)C3)c1 (configuration not stated)	none
Cc1nc(N=Nc2ccc(S(=O)(=O)O)cc2S(=O)(=O)O)c(COP(=O)(O)O)c(C=O)c1O	MITF primary 75!
Cn1c(=O)c2ncn(CC(=O)N/N=C/c3cc(Cl)ccc3O)c2n(C)c1=O	none
COc1cc(/C=C2/C(=O)ON=C2c2ccccc2)ccc1O	MITF primary 69.4
COc1ccc(-c2cc3nc4c(c(NCc5cccnc5)n3n2)CCC4)cc1OC	TEAD-YAP inh 36
O=C(N/N=C/c1ccc(/C=N/NC(=O)c2ccccc2O)cc1)c1ccccc1O	TEAD-YAP inh 59.0
O=C(Nc1c2c(nn1-c1ccc([N+](=O)[O-])cc1)CSC2)c1cccc(F)c1	none
Cc1cccc(Cn2cc(SCC(=O)NCc3ccco3)c3ccccc32)c1	TEAD-YAP inh 36.1
Cc1c(C(=O)N2CCCc3ccccc32)sc2ncn(CC(=O)N3CCOCC3)c(=O)c12	none
COc1ccc(-c2cc(C(F)(F)F)n3nc(C(=O)Nc4cccc(C)c4Cl)c(Cl)c3n2)cc1OC	none
Cc1cccc(NC(=O)CC2(CC(=O)O)CCCC2)c1	none
O=C(/C=C/c1ccc(F)cc1)Nc1ccccn1	TEAD-YAP inh 57
Cc1cc(OCCCN2CCCCCC2)ccc1[N+](=O)[O-]	none
Cc1ccc(N2C(=O)C(Cl)=C(N(C)c3ccccc3)C2=O)cc1	TEAD-YAP inh 52.4
Cc1ccc(-n2nc3ccc(N)cc3n2)c(C)c1	TEAD-YAP inh 40
